Compounds without any hit were thinned out: in the full panel of roughly 83,000, 20% have a hit.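 Single-dose data. Exposure time 48 hours. Values below 10 considered active.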 The source made the active and inactive calls.
Assays:
Assay in all cases: NCI-60 one-dose screen, 48 h (100 = growth as untreated, 0 = no growth, -100 = all killed)
Conditions in all cases: 10 µM unless noted
SR leukemia = system: SR leukemia
RPMI-8226 leukemia = system: RPMI-8226 leukemia
OVCAR-8 ovarian = system: OVCAR-8 ovarian
OVCAR-5 ovarian = system: OVCAR-5 ovarian
OVCAR-4 ovarian = system: OVCAR-4 ovarian
SK-OV-3 ovarian = system: SK-OV-3 ovarian
IGROV1 ovarian = system: IGROV1 ovarian
OVCAR-3 ovarian = system: OVCAR-3 ovarian
HS 578T breast = system: HS 578T breast
NCI/ADR-RES ovarian = system: NCI/ADR-RES ovarian

Measured: growth

COC(=O)c1cc(C(=O)C(F)(F)F)n2c3ccccc3c3ccccc3c12
inactive: SR leukemia 60.7% | RPMI-8226 leukemia 96% | OVCAR-8 ovarian 42.7% | OVCAR-5 ovarian 83.5% | OVCAR-4 ovarian 10.8% | SK-OV-3 ovarian 82.9% | IGROV1 ovarian 40% | OVCAR-3 ovarian 82.9% | HS 578T breast 41.7% | NCI/ADR-RES ovarian 67.7%

COc1ccc(C(=O)c2c(N)c(C#N)cn2-c2ccc([N+](=O)[O-])cc2)cc1
inactive: SR leukemia 94.5% | RPMI-8226 leukemia 108% | OVCAR-8 ovarian 88.5% | OVCAR-5 ovarian 107% | OVCAR-4 ovarian 101% | SK-OV-3 ovarian 93.9% | IGROV1 ovarian 109% | OVCAR-3 ovarian 122% | HS 578T breast 95.2% | NCI/ADR-RES ovarian 98.2%

COc1ccc2c(c1)C(Sc1ccc(Cl)cc1)c1c(nc(N)c(C#N)c1N)O2 (stereo not given)
active: SR leukemia -3.94%
inactive: RPMI-8226 leukemia 29.4% | OVCAR-8 ovarian 73.6% | OVCAR-5 ovarian 108% | OVCAR-4 ovarian 73.5% | SK-OV-3 ovarian 107% | IGROV1 ovarian 25.9% | OVCAR-3 ovarian 93.2% | HS 578T breast 45.8% | NCI/ADR-RES ovarian 73.6%

COc1ccc(N=Nc2c(N)nn3c(N)c(C#N)c(-c4ccc(C)cc4)nc23)cc1
active: RPMI-8226 leukemia 3.4%
inactive: SR leukemia 44.6% | OVCAR-8 ovarian 66.3% | OVCAR-5 ovarian 99.9% | OVCAR-4 ovarian 53.2% | SK-OV-3 ovarian 90.2% | IGROV1 ovarian 33.5% | OVCAR-3 ovarian 15.2% | HS 578T breast 27.7% | NCI/ADR-RES ovarian 62.2%

Cc1cc(C2(c3cc(C)c(OCC(O)CNc4c(C)n(C)n(-c5ccccc5)c4=O)cc3C(C)C)OC(=O)c3ccccc32)c(C(C)C)cc1OCC(O)CNc1c(C)n(C)n(-c2ccccc2)c1=O (stereo not given)
active: SR leukemia 5.65%
inactive: RPMI-8226 leukemia 24.4% | OVCAR-8 ovarian 33.1% | OVCAR-5 ovarian 50.9% | OVCAR-4 ovarian 38.6% | SK-OV-3 ovarian 67.5% | IGROV1 ovarian 43.1% | OVCAR-3 ovarian 15.5% | HS 578T breast 22.1% | NCI/ADR-RES ovarian 58%

Cn1cc(-c2cc3nc(-c4cn(C)c5ncc(Br)cc45)cc(N)n3n2)c2cc(F)ccc21
inactive: RPMI-8226 leukemia 32.9% | OVCAR-8 ovarian 10.5% | OVCAR-5 ovarian 31.8% | SK-OV-3 ovarian 75% | IGROV1 ovarian 19.8% | OVCAR-3 ovarian 20.3% | HS 578T breast 35% | NCI/ADR-RES ovarian 10.5%
active: SR leukemia -23.7% | OVCAR-4 ovarian 3.36%

Cc1ccc(C(=O)Nc2cc(-c3ccncc3)cc(C(F)(F)F)c2)cc1C#Cc1cnc2cccnn12
active: SR leukemia -11.9%
inactive: RPMI-8226 leukemia 20% | OVCAR-8 ovarian 50.4% | OVCAR-5 ovarian 53.5% | OVCAR-4 ovarian 63.5% | SK-OV-3 ovarian 127% | IGROV1 ovarian 54.4% | OVCAR-3 ovarian 95.6% | HS 578T breast 23% | NCI/ADR-RES ovarian 50.2%

COc1c(B(O)O)cccc1-c1nc2ccc3cn[nH]c3c2c2c1CCCC2
inactive: SR leukemia 71.8% | RPMI-8226 leukemia 45.8% | OVCAR-8 ovarian 48.4% | OVCAR-5 ovarian 76.1% | OVCAR-4 ovarian 77.3% | SK-OV-3 ovarian 25.3% | IGROV1 ovarian 57.9% | OVCAR-3 ovarian 57% | NCI/ADR-RES ovarian 65.2%
active: HS 578T breast -17.9%

NC(=O)c1ccc(-c2ccc3ncnc(N4CCc5cc(F)c(Cl)cc54)c3c2)cn1
inactive: SR leukemia 15.2% | RPMI-8226 leukemia 48.5% | OVCAR-8 ovarian 71.1% | OVCAR-5 ovarian 73.5% | OVCAR-4 ovarian 88.7% | SK-OV-3 ovarian 101% | OVCAR-3 ovarian 64.8% | HS 578T breast 55.4% | NCI/ADR-RES ovarian 74.6%
active: IGROV1 ovarian 2.18%

N/C(=N\c1nc2ccc([N+](=O)[O-])cc2s1)NC(=O)Nc1ccccc1Cl
active: OVCAR-8 ovarian 6.87% | OVCAR-4 ovarian -26.5% | OVCAR-3 ovarian -52.8%
inactive: SR leukemia 23.6% | RPMI-8226 leukemia 60.7% | OVCAR-5 ovarian 38.2% | SK-OV-3 ovarian 24.2% | IGROV1 ovarian 55.8% | HS 578T breast 59.7% | NCI/ADR-RES ovarian 37.6%

CS(=O)(=O)Nc1cc(-c2ccc3ncnc(N4CCc5cc(F)c(Cl)cc54)c3c2)cnc1Cl
inactive: OVCAR-8 ovarian 13.3% | OVCAR-5 ovarian 11.1% | OVCAR-4 ovarian 10.6% | NCI/ADR-RES ovarian 12.1%
active: SR leukemia -31.9% | RPMI-8226 leukemia -9.06% | SK-OV-3 ovarian -17.5% | IGROV1 ovarian -33.7% | OVCAR-3 ovarian -22.6% | HS 578T breast -31.8%

N#Cc1c(NC(=O)N2CCOCC2)n(-c2ccc(OC(F)(F)F)cc2)c2cc(F)ccc12
inactive: SR leukemia 80% | RPMI-8226 leukemia 57.9% | OVCAR-8 ovarian 99.1% | OVCAR-5 ovarian 88.2% | OVCAR-4 ovarian 87% | SK-OV-3 ovarian 120% | IGROV1 ovarian 105% | OVCAR-3 ovarian 111% | HS 578T breast 102% | NCI/ADR-RES ovarian 80.5%

Nc1nn2c(-c3cc4cc(Br)ccc4oc3=O)ccnc2c1N=Nc1ccc(Br)cc1
active: IGROV1 ovarian -16.1% | OVCAR-3 ovarian 5.27%
inactive: SR leukemia 29.7% | RPMI-8226 leukemia 86.3% | OVCAR-8 ovarian 14.5% | OVCAR-5 ovarian 11.8% | OVCAR-4 ovarian 12.8% | SK-OV-3 ovarian 22.4% | HS 578T breast 28.3% | NCI/ADR-RES ovarian 14.1%

COc1ccc(N=Nc2c(N)nn3c(-c4cc5cc(Br)ccc5oc4=O)ccnc23)cc1
active: IGROV1 ovarian 6.35%
inactive: SR leukemia 28% | RPMI-8226 leukemia 48.5% | OVCAR-8 ovarian 19.5% | OVCAR-5 ovarian 33.4% | OVCAR-4 ovarian 32.2% | SK-OV-3 ovarian 17.4% | OVCAR-3 ovarian 25.3% | HS 578T breast 35.4% | NCI/ADR-RES ovarian 15.5%

O=C1Nc2cc(-c3ccc(NS(=O)(=O)c4ccc(F)c(Cl)c4)cc3)ccc2/C1=C/c1ccc[nH]1
active: SR leukemia 6.77%
inactive: RPMI-8226 leukemia 21.4% | OVCAR-8 ovarian 34.9% | OVCAR-5 ovarian 19.7% | OVCAR-4 ovarian 26.4% | SK-OV-3 ovarian 39.6% | IGROV1 ovarian 45.9% | OVCAR-3 ovarian 56.9% | HS 578T breast 45.6% | NCI/ADR-RES ovarian 29.7%

O=C(Nc1ccc(S(=O)(=O)N2CCCCC2)cc1)C(Cl)Cl
inactive: SR leukemia 95.7% | RPMI-8226 leukemia 110% | OVCAR-8 ovarian 111% | OVCAR-5 ovarian 127% | OVCAR-4 ovarian 104% | SK-OV-3 ovarian 118% | IGROV1 ovarian 135% | OVCAR-3 ovarian 114% | HS 578T breast 119% | NCI/ADR-RES ovarian 114%

O=C(N=Nc1c(O)[nH]c2ccc(Cl)cc12)c1ccc2nc(-c3ccc(Cl)cc3)[nH]c2c1
active: OVCAR-8 ovarian -34.8% | OVCAR-4 ovarian -3.41% | IGROV1 ovarian -11.1% | OVCAR-3 ovarian -5.16%
inactive: SR leukemia 10.6% | RPMI-8226 leukemia 77.8% | OVCAR-5 ovarian 36.2% | SK-OV-3 ovarian 42% | HS 578T breast 12.2% | NCI/ADR-RES ovarian 94.7%

COc1ccc(NC(=O)Cn2c(/C=C/c3cccc(OC)c3)nc3ccccc3c2=O)cc1
active: OVCAR-4 ovarian -30.1% | HS 578T breast 9.48%
inactive: SR leukemia 77.6% | RPMI-8226 leukemia 41.1% | OVCAR-8 ovarian 10.4% | OVCAR-5 ovarian 40% | SK-OV-3 ovarian 44.8% | IGROV1 ovarian 37.7% | OVCAR-3 ovarian 28.5% | NCI/ADR-RES ovarian 35.4%

Nc1nn2c(-c3cc4cc(Br)ccc4oc3=O)ccnc2c1N=Nc1ccccc1
active: SR leukemia 1.69% | OVCAR-8 ovarian -14.9% | OVCAR-4 ovarian -5.33% | SK-OV-3 ovarian -6.82% | HS 578T breast -20.7% | NCI/ADR-RES ovarian -16.7%
inactive: RPMI-8226 leukemia 75.2% | OVCAR-5 ovarian 16.8% | IGROV1 ovarian 13.1% | OVCAR-3 ovarian 27.1%

N#Cc1c(-c2ccc(F)cc2)nc(SCc2ccc(F)cc2)nc1N1CCNCC1
active: SR leukemia -2.24% | RPMI-8226 leukemia -47.4% | OVCAR-8 ovarian -84% | OVCAR-5 ovarian 0.484% | OVCAR-4 ovarian -8.59% | IGROV1 ovarian -27.1% | OVCAR-3 ovarian -35.1% | HS 578T breast -0.165% | NCI/ADR-RES ovarian -39%
inactive: SK-OV-3 ovarian 56.7%

COc1cc(C2CC(c3ccc(F)cc3)=Nc3c(N)nc(N)nc3N2)ccc1Oc1nc(Nc2ccc(F)cc2)nc(N(C)C)n1 (stereo not given)
active: SR leukemia -21.5%
inactive: RPMI-8226 leukemia 15.7% | OVCAR-8 ovarian 63% | OVCAR-5 ovarian 100% | OVCAR-4 ovarian 23.5% | SK-OV-3 ovarian 86.8% | IGROV1 ovarian 51.7% | OVCAR-3 ovarian 71.6% | HS 578T breast 56% | NCI/ADR-RES ovarian 48.5%

CCCCCCCCc1cccc(CC(=O)Nc2ccc(C)cc2C(=O)O)c1
inactive: SR leukemia 31.1% [25 µM] | RPMI-8226 leukemia 25.4% [25 µM] | OVCAR-8 ovarian 45.6% [25 µM] | OVCAR-5 ovarian 75.6% [25 µM] | OVCAR-4 ovarian 86.1% [25 µM] | SK-OV-3 ovarian 89.2% [25 µM] | IGROV1 ovarian 42.5% [25 µM] | OVCAR-3 ovarian 69.4% [25 µM] | HS 578T breast 89.8% [25 µM] | NCI/ADR-RES ovarian 49.6% [25 µM]

— PubChem BioAssay (NCI)
